Results reported in PubChem BioAssay AID748 (Sanford-Burnham Center for Chemical Genomics, 2007).
In all, about 96,000 compounds went through this assay and about 100 (0.1%) were called active. The sample as a whole holds a higher share of actives than the screen did. Results with a measured potency or affinity are listed apart. Values without a mark were called inactive.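 Rule for the calls: active = displacement above 50% at 20 µM plus a fluorescence interference ratio under 1.5; inactive = the rest.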

biological target: Bcl-2-like protein 10 (Homo sapiens) (UniProt Q9HD36); experiment: displacers of TR3 peptide from Bcl-B, primary screen, selectivity assay for Bfl-1 inhibitor project, biochemical, fluorescence polarization, FITC-TR3 peptide (AID 748); settings: FP displacement of FITC-TR3 peptide from Bcl-B; at 20 µM; hits give high values;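 note: plate controls were wells without compound for no effect and wells lacking Bcl-B protein for full effect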

SMILES | displacement
COC(=O)CCc1c(C)[nH]c(C(=O)OCc2ccccc2)c1C | -0.4%
CCc1ccc2[nH]c(=O)c(C3C(C#N)=C(N)Oc4c3ccc3cccnc43)cc2c1 (centres undefined) | -4.7%
CC(C)(C)C(=O)CSc1nccc(=O)[nH]1 | 2.2%
Cc1cc(=S)cc(C)n1CCCn1ccnc1 | -6.1%
c1ccc(Sc2cnc3ccccc3n2)cc1 | -0.3%
CC(=O)c1ccc(NC(=O)c2noc3c2CCCCC3)cc1 | -0.9%
Clc1ccc(Cn2ncc3c(NCCN4CCOCC4)ncnc32)cc1 | -10.2%
O=C(O)CN(c1ccc(F)cc1)S(=O)(=O)c1ccc2c(c1)OCCO2 | -1.7%
CCCC(=O)Nc1ccc2oc(-c3ccc(OC)c(Br)c3)nc2c1 | -48.6%
CCOc1cc(N2CCOCC2)c(OCC)cc1NC(=O)CN1C(=O)NC2(CCc3ccccc32)C1=O (centres undefined) | -7.8%
COc1ccc(Cl)cc1C(=O)Nn1c(C)nc2ccccc2c1=O | -6.8%
O=C1NCCCc2nc(Oc3ccccc3)sc21 | 1.4%
O=C(Nc1ccc2nsnc2c1)N1CCCCCC1 | 1.1%
CCn1c(SCC(=O)OC)nc2sc3c(c2c1=O)CCC3 | 46.6%
CC1(C)OC(=O)C(=CNc2ccccc2F)C(=O)O1 | 5.4%
O=C(N/N=C/c1cccc(F)c1)c1cc(-c2ccco2)nc2ccccc12 | 39.5%
CCCOc1cc(C)nc(-c2ccccc2O)n1 | -2.4%
O=c1c2cc(N3CCOCC3)ccc2[nH]c(=S)n1CCCN1CCCC1 | 13.1%
CC(=O)Nc1ccc(S(=O)(=O)n2nc(-c3ccc(C)cc3)nc2N)cc1 | -2.3%
CC(C)CC(=O)Nc1cccc(-c2nc3ccccc3o2)c1 | 5.6%
CCOC(=O)c1ccccc1NC(=O)CC(C)CC(=O)O (centres undefined) | -5.5%
O=C(Nc1ccc2nn(-c3ccccc3)nc2c1)c1ccc2c(c1)OCO2 | -30.3%
CCOC(=O)c1nn(-c2ccccc2)c(=O)c2c(N)scc12 | -1.6%
CCCCC(=O)Nc1ccc(NC(=O)CCCC)nc1 | -8.6%
O=C(O)C(Cc1ccccc1)n1cccc1 (centres undefined) | 3.2%

SMILES | displacement
CCc1nnc(NC(=O)c2cnccn2)s1 | -1%
COCCn1c(SCC(=O)Nc2ccc(Cl)cn2)nc2ccccc21 | -17%
NC(=O)c1cc(N)ccc1N1CCCC1 | 7.2%
CCCCCCNc1nc(NCc2ccco2)nc(OCC)n1 | -31.5%
CN(C)S(=O)(=O)N(CC(=O)Nc1ccc(F)c(F)c1)c1ccccc1 | 18%
CCOC(=O)c1ccc(NC(=O)CSc2nnc(CNC(=O)c3ccccc3F)o2)cc1 | 0%
COC(=O)c1ccccc1NC(=O)c1noc2c1CC(C(C)(C)C)CC2 (centres undefined) | -0.1%
O=C(CCc1nc2ccccc2s1)OCC(=O)N1CCN(C(=O)c2ccco2)CC1 | -8%
CCOC(=O)c1cnc(-n2nc(C)cc2C)nc1Nc1ccc(OC)cc1 | 0.6%
COc1ccccc1N1CCN(C(=O)c2ccc(Br)s2)CC1 | -4.4%
Cc1ccc(S(=O)(=O)NC2=C(N3CCN(Cc4ccccc4)CC3)C(=O)c3ccccc3C2=O)cc1 | 12.6%
COc1cc(/C=C(/C#N)c2ccc(C)cc2)ccc1Oc1ccc([N+](=O)[O-])cn1 | -0.7%
CCS(=O)(=O)C(=C1NCCO1)S(=O)(=O)CC | 1.6%
COc1ccc(N2Cc3cccc(C(=O)N4CCN(C(=O)c5ccco5)CC4)c3C2=O)cc1 | 36.1%
COc1ccc(C(=O)OCC(=O)c2ccc(C3CCCCC3)cc2)cc1 | 0.1%
O=C(OCC(=O)N1CCN(C(=O)c2ccco2)CC1)c1cc(-c2ccccc2)nc2ccccc12 | -78.6%
CC1CCCN(c2oc(-c3cccc4ccccc34)nc2C#N)C1 (centres undefined) | 6.4%
Cc1cc(NC(=O)COC(=O)C2CCN(S(=O)(=O)c3ccc(Cl)cc3)CC2)no1 | 7.5%
O=C(NCCCc1ccccc1)C1CCN(c2nnc(-n3cccc3)s2)CC1 | 6.7%
COc1ccc(Nc2nc(N3CCCC3)c3ccccc3n2)cc1 | 12.9%
CCCn1c(=O)c2ccccc2n2c(SCC(=O)c3ccc(F)cc3)nnc12 | -0.8%
C/C(Cl)=C/Cn1c(=O)c2c(nc(Br)n2Cc2ccccc2)n(C)c1=O | 4.3%
COC(=O)c1ccc(Oc2c(C(F)(F)F)oc3c(CN4CCN(C)CC4)c(O)ccc3c2=O)cc1 | 4.9%
CC(C)CC(=O)c1c[nH]c(C(=O)NCCCn2ccnc2)c1 | 0%
CCCCNC(=O)C1C2C=CC3(CN(Cc4ccc(C)cc4)C(=O)C13)O2 (centres undefined) | 2.1%

SMILES | displacement
CCOC(=O)CCc1c(C)nc2cc(-c3ccccc3OC)[nH]n2c1=O | 4%
COC(=O)c1cccc(NC(=O)CSc2nnc(C)n2Cc2ccccc2)c1 | -10.5%
Cn1c(C(C#N)C(=O)c2sc3ccccc3c2Cl)nc2ccccc21 (centres undefined) | -2.9%
O=C(O)c1cc(-c2ccco2)nc2ccccc12 | 18.6%
O=C1c2ccccc2C(=O)C12Cc1ccccc1N1CCN(c3ccccc3)CC12 (centres undefined) | -0.1%
N#CCCN1CCN(CCC#N)CC1 | -1.9%
CSc1nc(NCc2ccco2)c2c3c(sc2n1)CN(C)CC3 | 0.3%
O=C1CC(C(=O)O)S/C(=N\NC(=O)c2ccccc2)N1 (centres undefined) | 0%
COc1ccc(CC(=O)OCC(=O)Nc2ncc(Cl)cc2Cl)cc1 | 41.3%
COc1ccc(S(=O)(=O)Cc2ccc(C(=O)N3CCc4ccccc4C3)o2)cc1 | 9.8%
Nc1cc(N)nc(SCC(=O)c2ccccc2)n1 | -7.4%
CCn1c(SCC(=O)Nc2ccc(NC(C)=O)cc2)nnc1C1CC1 | -2.2%
COc1ccc(S(=O)(=O)N2CCCC2C(=O)Nc2ccc(C)cc2)cc1 (centres undefined) | -2%
Cc1ccccc1C(=O)c1cccn1CC(=O)NCc1ccc2c(c1)OCO2 | -0.3%
O=C(CCc1ccccc1)OCCN1CCOCC1 | 5.9%
Cc1ccsc1/C=N/n1cnc2sc(C)c(C)c2c1=O | -9.7%
CCOc1ccc(C(c2c(C)[nH][nH]c2=O)c2c(C)[nH][nH]c2=O)cc1OC | 8.5%
CCOc1cc(C(=O)OCC(=O)NCc2ccco2)cc(OCC)c1OCC | 33.3%
Cc1ccc(/C=N/NC(=O)c2cccs2)cc1[N+](=O)[O-] | -1.9%
COC(=O)C1Sc2[nH]c(=O)sc2C2c3ccccc3OC(=O)C12 (centres undefined) | 0%
Cc1ccc2oc(-c3cccc(NC(=O)c4ccc(Br)o4)c3)nc2c1 | -23.6%
CC1CC(C)CN(C(=O)c2cc3c(s2)CCC3)C1 (centres undefined) | 0.4%
CC(=O)N1CCn2c3c(c(=O)c4cc(C)ccc42)CCC31 (centres undefined) | 4.4%
Cc1cccc(OCCCC(=O)Nc2ccc(N3CCCCC3)cc2)c1C | -5.7%
Cc1cc(C(=O)O)c(C)n1-c1ccccc1 | -1%

SMILES | displacement
Cn1nnnc1SCCNCc1ccccc1F | 1.2%
Nn1c(SCc2ccccc2)nnc1-c1ccco1 | -4.8%
N/C(COc1ccc(F)cc1)=N\NC(=O)c1cccnc1Oc1ccccc1 | 12.1%
CC(C)(C)NC(=O)c1sccc1C(=O)O | -1.7%
CN(C)S(=O)(=O)c1ccc(C(=O)Nc2nnc(Cc3ccccc3)s2)cc1 | -6.2%
Cc1ccc2c(Cl)cc(Cl)c(OCC(=O)NC(=O)NCc3ccco3)c2n1 | -8%
COc1ccc(OCC(=O)Nc2cccc3cccnc23)cc1 | -0.2%
Cc1ccc2c(c1C)NC(C)CC2C (centres undefined) | -4.5%
COc1ccc(CCNC(=O)c2c(-c3ccccc3)noc2C)cc1OC | -0.3%
O=C(O)Cn1nc2ccccc2n1 | 3.4%
CC(C)(C)n1ncc2c(=O)n(CC(=O)NC3CCCCC3)cnc21 | -2.2%
CC1CCCN(C(=O)c2ccc3c(c2NCCO)C(=O)c2ccccc2C3=O)C1 (centres undefined) | 37%
O=C1CC(SC(=NCc2ccc3c(c2)OCO3)Nc2ccccc2)C(=O)N1c1ccccc1 (centres undefined) | 0.5%
O=C1c2sc3nc4c(c(=O)n3c2C(=O)N1c1ccccc1)CCC4 | 7%
COc1ccccc1-c1nnc2sc(COc3ccccc3)nn12 | 0.4%
CC(=O)c1c(C)[nH]c(C(=O)Nc2c(C)n(C)n(-c3ccccc3)c2=O)c1C | 1%
O=[N+]([O-])c1cc(/C=N\Nc2nccs2)ccc1O | 107% (active)
O=C(O)c1cc2c([nH]c1=O)CCCC2 | -1%
CCOC(=O)c1ccc(NC(=O)C(C)N2C(=O)c3ccccc3C2=O)cc1 (centres undefined) | 14.6%
Cc1cc(NC(=O)CN2CCN(S(=O)(=O)c3ccc4ccccc4c3)CC2)no1 | -1%
CCOC(=O)c1ccc(NC2OC(=O)c3ccccc32)cc1 (centres undefined) | -4.1%
CCOC(=O)C(Cc1ccccc1)NC(=O)Cn1nnc(-c2ccc(SC)cc2)n1 (centres undefined) | -16.2%
Cc1ccc2c(Cl)cc(Cl)c(OCC(=O)NCc3ccco3)c2n1 | 56.5% (active)
CN(C)c1ccc(C2N(c3ccc(F)cc3)C(=O)C3CCCN32)cc1 (centres undefined) | -12.2%
